# A549 viability: Nrf2 qHTS screen for inhibitors: counterscreen for cytotoxicity. A549 ARE-Fluc cells, CellTiter-Fluor viability, 18-24 h. 390,000 tested, 0.16% active. Potency, µM (titrated, usually from 46 µM), most hits filed as inhibitors
#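 A549 ARE_Fluc cells in 5% FBS OPTI-MEM were exposed to compounds in concentration-response for 18-24 h at 37 deg C. Viability was read by CellTiter-Fluor fluorescence (Ex 405/Em 525) after 30 min, before the luciferase read.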
# GRP78 ERSR act: qHTS for Inducers of the Endoplasmic Reticulum Stress Response (ERSR) in Human Glioma: qHTS. U87-MG GRP78 promoter luciferase reporter, 16 h. Potency, µM, hits mostly activators. 420,000 tested, 0.02% active. AID 602332, 2012; also: series mostly up to about 76 µM; nearly all actives have a fitted effect of over 35% in size
#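 Stably transfected U87-MG human glioma cells carrying a GRP78-based luminescent sensor were seeded at 1000 cells/well, pin-dosed with compounds and incubated 16 h. Luciferase reagent was then added, and end-point luminescence was read after 10 min at room temperature.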
# Nrf2 ARE act: qHTS of Nrf2 Activators; AREc32 ARE-luciferase reporter (MCF7-derived line), luminescence, 24 h; Potency, µM (top dose mostly 46.1 µM), hits mostly activators; 410,000 tested, 0.31% active; AID 624171, 2012; also: nearly all actives have a fitted effect of over 65% in size
#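 Luminescent ARE reporter assay in AREc32_Fluc cells: overnight plating at 37 deg C, 24 hr compound incubation, Steady-Glo added, 30 min RT before reading.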
# Mito fusion act: qHTS Assay for Small Molecule Inhibitors of Mitochondrial Division or Activators of Mitochondrial Fusion | AID 485298, 2010 | Potency, µM (top dose mostly 46.1 µM), hits mostly activators | 320,000 tested, 0.23% active | S. cerevisiae fusion-defective mutant growth rescue, CellTiterGlo 48 h; also: nearly all actives have a fitted effect of over 45% in size
#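 Growth-rescue viability read-out: after 48 h at the non-permissive 37C in glycerol/ethanol YPEG, yeast mitochondrial fusion mutants are measured by CellTiterGlo luminescence; compounds (23 nl pinned per well) restoring growth score as division inhibitors or fusion activators.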
# miR-21 reporter: qHTS Assay for Modulators of miRNAs and/orActivators of miR-21 | AID 2288, 2010 | Potency, µM (highest dose often 38.3 µM), usual class: activators | 340,000 tested, under 10 active | HeLa miR-21 FLuc reporter, luciferase, 48 h;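 also: miR-21 action dims this reporter so a rising signal means less miR-21 action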
#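 Luminescence from a firefly luciferase reporter carrying a miR-21 binding site downstream, stably expressed under a CMV promoter in HeLa cells that make miR-21 endogenously, reports miRNA modulation after 48 h compound exposure up to approximately 40uM final.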
# Nrf2 inh: Nrf2 qHTS screen for inhibitors; A549 ARE-Fluc reporter, luciferase luminescence, 18-24 h; Potency, µM (top dose mostly 46 µM), hits mostly inhibitors; 360,000 tested, 2.1% active; AID 504444, 2011; also: nearly all actives have a fitted effect of over 60% in size
#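 Cells were seeded and rested 2 h, then exposed to compounds for 18-24 h. CellTiter-Fluor was read first as a viability measure. BugLite was added 15 min before the final luminescent read of ARE-luciferase activity in A549 cells.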
# Numbers stand for hits; i = inactive; ? = inconclusive; nt = no result given; [ ] = dose if it differs, or a comment. A selection: hits, their analogues and other compounds. The true share with any hit is near 2.3%. Calls follow the shape of the dose curve; as a rule, active = well fitted curve in the direction sought with a large enough effect; inconclusive = small, poorly fitted or top-dose-only effect, or another doubt; inactive = no such curve, though single readings can be large; an effect the other way counts as inactive or inconclusive.
SMILES,A549 viability,GRP78 ERSR act,Nrf2 ARE act,Mito fusion act,miR-21 reporter,Nrf2 inh
CCn1c(=O)c([N+](=O)[O-])c(NCc2ccco2)c2ccccc21,?,i,8.91µM,i,i,i
CC(=O)c1c(C(C)=O)c(C)n(-c2ccc(C)c(NC(=O)c3ccccc3Cl)c2)c1C,i,i,i,i,i,14.6µM
CC1CCCCC1NC(=O)CN1C(=O)c2cccc(N)c2C1=O (configuration not stated),?,i,i,i,i,i
Cc1cc(C)c(C)c(S(=O)(=O)N2CCN(c3ccccn3)CC2)c1C,i,i,i,?,i,?
COc1ccc(NS(=O)(=O)c2ccc3[nH]c4c(c3c2)CCCC4)cc1OC,i,i,i,nt,i,nt
CCOc1cccc2sc(NC(=O)c3ccc(Br)s3)nc12,i,i,i,i,i,i
COc1cccc(NC(=O)C2CCC(CNS(=O)(=O)c3ccc4c(c3)CC(C)N4C(C)=O)CC2)c1 (configuration not stated),i,i,i,i,?,20.6µM
Nc1c(S(=O)(=O)c2ccccc2)c2nc3ccccc3nc2n1Cc1ccco1,?,i,i,i,i,26µM
COc1cc(NS(=O)(=O)c2ccc(C)cc2)c2c(c1N)C(=O)c1ccccc1C2=O,nt,i,i,nt,nt,nt
COc1ccc(/C=N/NC(=O)c2cc(C(C)(C)C)[nH]n2)cc1COc1ccc(F)cc1F,?,i,i,i,i,21µM
COc1ccc(N2CCN(C(=O)CSc3ncnc4c3cnn4-c3ccccc3C)CC2)cc1,i,i,i,i,i,i
Cc1nc(N2CCCCC2C)c2c(C)c(C(=O)Nc3cccc(C(F)(F)F)c3)sc2n1 (configuration not stated),i,i,i,i,i,?
CN(CC(=O)Nc1ccc(Cl)c(C(F)(F)F)c1)C(=O)c1ccc2c(c1)NC(=O)CS2,i,i,i,i,nt,21µM
CSc1nsc(SC)c1C(=O)NC(=O)Nc1cccnc1,i,i,i,i,i,i
CCC(C)NC(=O)c1c(F)c(F)c(F)c(F)c1F (configuration not stated),i,i,i,i,i[7.66 µM],nt
CC(C)[C@H](NC(=O)c1ccccc1Cl)C(=O)Nc1nc(-c2ccccn2)cs1,i,i,i,i,i,14.6µM
CCOc1ccccc1C(=O)NCC(=O)NCCCc1ccccc1,i,i,i,i,i,?
O=C(NCc1cccs1)C(=O)NCC(c1ccco1)N1CCN(c2ccccc2F)CC1 (configuration not stated),i,i,i,i,i,21µM
COC(=O)c1cccc(Nc2c3c(nc4ccccc24)CCC3)c1,i,i,i,i,i,23µM
CSc1nsc(SC)c1C(=O)Nc1ccc(C(C)(C)C)cc1,i,i,11µM,i,i,?
CCCCCCCCCCCCCCCC[N+](C)(C)CCN(Cc1ccc(OC)cc1)c1ncccn1,?,i,i,i,nt,21µM
Cc1ccc([N+](=O)[O-])cc1S(=O)(=O)N(C(=O)c1ccncc1)c1ccc2oc3c(c2c1)CCCC3,i,i,i,12.6µM,i,i
CN(C(=O)c1cccc(S(=O)(=O)N2CCCCC2)c1)C1CCS(=O)(=O)C1 (configuration not stated),i,i,i,i,nt,i
CN(CC(=O)NCc1ccc(Cl)cc1)S(=O)(=O)c1ccc2[nH]c3c(c2c1)CCCC3,i,i,i,nt,?,16.4µM
Cc1ccc(S(=O)(=O)N(C(=O)c2ccncc2)c2ccc3oc4c(c3c2)CCCC4)cc1[N+](=O)[O-],i,i,i,17.8µM,i,?
SMILES,A549 viability,GRP78 ERSR act,Nrf2 ARE act,Mito fusion act,miR-21 reporter,Nrf2 inh
CCN(CC)CCNC(=O)c1cc(-c2ccc(Br)s2)nc2ccccc12,i,i,i,i,i,i
O=C(Cc1ccc([N+](=O)[O-])cc1)NCC1CCCO1 (configuration not stated),i,i,i,i,i,i
CC1CCN(c2ncnc3ccccc23)CC1,i,i,i,i,i,15µM
CCc1cccc(NS(=O)(=O)c2ccc3c(c2)NC(=O)C(C)S3)c1 (configuration not stated),i,i,i,i,i,16.4µM
CC(=O)c1ccc(NS(=O)(=O)c2ccc(C)cc2)cc1,i,i,i,i,i,i
C/C(=N\NC(=O)C(C)Oc1ccc([N+](=O)[O-])cc1)c1ccccn1 (configuration not stated),?,i,i,i,i,6.5µM
O=C(NCCCN1CCN(c2ccccc2F)CC1)c1nnc(Cc2ccc(Cl)cc2Cl)o1,i,i,i,nt,i,18µM
COCCOc1ccc(C(F)(F)F)cc1NC(=O)c1ccc(C)cc1,i,i,11µM,i,i,i
O=c1[nH]nc(Cc2ccc(-c3cccc(Cl)c3)o2)c2ccccc12,i,i,i,i,i,21µM
CCOC(=O)C1CCN(C(=O)c2ccc(OCC(=O)Nc3cccc(C(F)(F)F)c3)cc2)CC1,i,i,i,i,i,i
O=C(CSc1nc2ccccc2c(=O)n1-c1ccccc1)N1CCc2ccccc2C1,i,i,i,i,i,?
C=CCC[C@@H](Cc1ccc(F)cc1)C(=O)O[C@H](CNC(=O)[C@@H](CC=C)CC(=O)N[C@H](CO)Cc1ccccc1)c1ccccc1,i,i,i,nt,nt,?
Cc1ccc(-c2nnc(Nc3ccc(CC(N)=O)cc3)c3ccccc23)cc1,i,i,i,i,i,i
CC(CNCc1ccc2c(c1)OCO2)NCc1ccc2c(c1)OCO2 (configuration not stated),i,i,i,i,i,i
C[C@@H]1C[C@@H]2[C@H]3CCC4=CC(=O)C=C[C@]4(C)[C@]3(F)[C@@H](O)C[C@@]2(C)[C@@]1(O)C(=O)CO,nt,i,nt,nt,nt,nt
O=C(N[C@@H]1CCC(=O)N(CC[C@H](Sc2ccc(Br)cc2)c2ccccc2)CC1)OCc1ccccc1,i,i,i,i,nt,?
CCSC1(SCC)N=C(N)C2(C#N)C(c3ccccc3)NC3=C(CCC3)C12C#N (configuration not stated),i,i,14µM,i,i,i
C=CCn1c(C)c(/C=C/c2cc[n+](C)cc2)c2ccccc21,i,i,i,i,?,?
CC1CCCC(NC(=O)CCNS(=O)(=O)c2ccc(Br)cc2)C1C (configuration not stated),?,i,i,i,i,15µM
CC(C)Oc1ccc(C(=O)NCC(c2ccc(N(C)C)cc2)N2CCc3ccccc32)cc1 (configuration not stated),i,i,i,nt,i,nt
COc1ccc(C2SCC(=O)N2CCc2ccc(OC)c(OC)c2)cc1 (configuration not stated),i,i,i,i,i,23µM
NC(=O)COC(=O)c1cc(-c2ccco2)nc2ccccc12,i,?,3.5µM,i,i,i
COc1ccc(-n2ncc(C(=O)NCc3ccc4c(c3)OCO4)c2C2CCN(C(=O)OC(C)(C)C)CC2)cc1,i,i,i,nt,i,16µM
O=C(c1ccccc1)c1ccccc1C(=O)N1CCN(Cc2ccccc2F)CC1,i,i,i,i,nt,i
CC1(C)C(c2ccccc2)=[N+]([O-])C2(CCCCC2=O)N1O (configuration not stated),i,i,i,i,i,i
O=C(CNCc1ccccc1)Nc1ccc(F)cc1,i,i,i,i,i,i
COC(=O)c1cc(=O)n(-c2ccc(F)cc2)c(=Nc2ccc(F)cc2)s1,?,i,i,i,i,21µM
O=C(/C=C/c1ccccc1[N+](=O)[O-])N1CCc2ccccc2C1,i,i,8.9µM,i,i,i
